Laboratory results as given in PubChem BioAssay (Tox21).
Inconclusive results are not listed. Unmarked numbers belong to inactive results. Calls of active or inactive are those of the source. Calls come from the whole dose curve; as a rule, active = well fitted inhibition curve with a large enough effect in the signal ratio in the repeat runs (not every such curve was filed as active); inconclusive = weak or mixed curves, or effect the other way; inactive = no such curve, though single readings can be large or run the other way; the % refers to the signal ratio.

These molecules were tested against Estrogen receptor beta (Homo sapiens) (UniProt Q92731) (assay: qHTS assay to identify small molecule antagonists of the estrogen receptor beta (ER-beta) signaling pathway (AID 1259378)). Settings: ER-beta-UAS-bla HEK293T, beta-lactamase FRET ratio, 16 h; series mostly up to 92.4 µM; activity, negative = inhibition: at the top concentration.
Sequence of Estrogen receptor beta (Homo sapiens) (Q92731 whole entry, looked up): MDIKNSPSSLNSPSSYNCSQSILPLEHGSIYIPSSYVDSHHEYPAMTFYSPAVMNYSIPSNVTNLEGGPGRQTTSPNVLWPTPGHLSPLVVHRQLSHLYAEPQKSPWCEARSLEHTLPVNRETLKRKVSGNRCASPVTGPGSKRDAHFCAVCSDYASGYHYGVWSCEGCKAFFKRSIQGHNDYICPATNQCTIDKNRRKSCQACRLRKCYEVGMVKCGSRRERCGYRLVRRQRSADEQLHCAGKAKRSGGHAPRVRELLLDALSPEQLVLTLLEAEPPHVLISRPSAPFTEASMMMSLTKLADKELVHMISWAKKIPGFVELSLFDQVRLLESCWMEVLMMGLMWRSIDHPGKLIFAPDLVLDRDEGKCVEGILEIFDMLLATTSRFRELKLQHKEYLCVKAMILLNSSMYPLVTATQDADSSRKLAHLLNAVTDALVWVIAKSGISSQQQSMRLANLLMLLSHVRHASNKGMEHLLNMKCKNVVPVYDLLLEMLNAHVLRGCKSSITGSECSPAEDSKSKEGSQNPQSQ
From the text: National Center for Advancing Translational Sciences [NCATS]
NIH Chemical Genomics Center [NCGC]
U.S. Environmental Protection Agency [EPA]
National Institutes of Environmental Health Sciences [NIEHS]
National Toxicology Program [NTP]
U.S. Food and Drug Administration [FDA]
Estrogen receptor (ER), a nuclear hormone receptor, plays an important role in development, metabolic homeostasis and reproduction. Two subtypes of ER, ER-alpha and ER-beta, have similar expression patterns with some uniqueness in both types. Endocrine disrupting chemicals (EDCs) and their interactions with steroid hormone receptors like ER causes disruption of normal endocrine function. To identify the compounds that inhibit ER signaling, an ER-beta-UAS-bla GripTite cell line (Life Technologies, Madison, WI, USA) containing a beta-lactamase reporter gene under the control of an UAS response element was used to screen Tox21 10K compound library.
Tox21 Assay Protocol Summary:
ER-beta-UAS-bla HEK293T cells were dispensed at 2,000 cells/4 uL of assay medium containing 2% charcoal stripped FBS per well into black wall/clear-bottom 1536-well plates using a Multidrop Combi (ThermoFisher Scientific, Waltham, MA) dispenser. After the assay plates were incubated at a 37C and 5% CO2 for 6 hr, 23 nL of compounds dissolved in DMSO, positive controls or DMSO only was transferred to the assay plate by a Pintool station (Kalypsys, San Diego, CA), followed by addition of 1 uL (1nM as final concentration) of 17-beta-estradiol (E2) in assay medium using a BioRAPTR FRD (Flying Reagent Dispenser, Aurora Discovery, San Diego, CA). The plates were incubated at 37C and 5% CO2 for 16 hr. Then 1 uL of LiveBLAzerTM B/G FRET substrate was added using a Flying Reagent Dispenser, the plates were incubated at room temperature for 2 hours, and fluorescence intensity was measured by an Envision plate reader (PerkinElmer, Shelton, CT).
% is set by controls: 0 for no effect and ±100 for the full control effect; potency is the fitted concentration of half-maximal effect.

Point of comparison: `CC(C)O`, “activity, negative = inhibition” value 9.01%. Against it:
- CCC/C=C/CO — higher, 18.2%
- CCCCC(CC)COC(=O)COc1cc(Cl)c(Cl)cc1Cl (stereo not given) — lower, -5.53%
- CC1=C(O)C(=O)OC1C (stereo not given) — higher, 18.9%
- C=C(C)C(=O)OCCOP(=O)(O)O — lower, 3.26%
- CC1=CC(=O)CC(C)(C)C1=O — lower, -5.68%
- Cc1ccc(C=O)s1 — lower, -1.69%
- Cc1cc(S(=O)(=O)O)c(N)cc1Cl — lower, 6.09%
- CCCCCCCCOC(=O)CCCCCCCCC(=O)OCCCCCCCC — higher, 23.2%
- OCCN(CCO)CCN(CCO)CCO — lower, -2.1%
- FC(F)(F)C(Cl)(Cl)Cl — higher, 10.2%
- C=CCCC=C — lower, 4.53%
- O=C1CCC(C2CCCCC2)CC1 — lower, 2.92%
- OCCN1CCN(CCO)CC1 — lower, 8.42%
- COC(=O)c1ccc(OC)cc1 — lower, 8.17%
- OC[C@H]1O[C@@H](O[C@H]2[C@H](O)[C@@H](O)[C@H](O)O[C@@H]2CO)[C@H](O)[C@@H](O)[C@H]1O — lower, 6.36%
- CC(C)(C)c1ccc(OC(=O)c2ccccc2O)cc1 — lower, -9.68%
- ICCc1ccccc1 — higher, 13.1%
- CC1(O)CSC(C)(O)CS1 (stereo not given) — lower, -1.88%
- Cc1ccc(C(C)C)cc1O — lower, 1.24%
- Cc1ccc(C)c(N)c1 — lower, 4.89%
- O=S(=O)(O)C(F)(F)F — higher, 22.3%

Point of comparison: `CC(=O)Oc1cc(C(C)C)c(OCCN(C)C)cc1C`, “activity, negative = inhibition” value 1.18% [at 42.5 µM]. Against it:
- CC1(C)S[C@@H]2[C@H](NC(=O)C(C(=O)O)c3ccccc3)C(=O)N2[C@H]1C(=O)O (stereo not given in full) — higher, 20.6% [at 42.5 µM]
- O=C(CCCl)NCc1ccccc1 — higher, 10.2% [at 42.5 µM]
- CN1CCC[C@@H]1Cc1c[nH]c2ccc(CCS(=O)(=O)c3ccccc3)cc12 — lower, 0.427% [at 42.5 µM]
- COc1ccccc1N1CCN(CCCNc2cc(=O)n(C)c(=O)n2C)CC1 — higher, 8.72% [at 42.5 µM]
- CN(C)CCOc1ccccc1Cc1ccccc1 — lower, -16.3% [at 42.5 µM]
- CN1[C@@H]2CC[C@H]1CC(OC(=O)c1c[nH]c3ccccc13)C2 (stereo not given in full) — lower, -15.1% [at 42.5 µM]
- CCCCCCn1c(=O)c2c(ncn2C)n(C)c1=O — lower, 0.774% [at 42.5 µM]
- COC(=O)N[C@H](C(=O)N[C@@H](Cc1ccccc1)[C@@H](O)CN(Cc1ccc(-c2ccccn2)cc1)NC(=O)[C@@H](NC(=O)OC)C(C)(C)C)C(C)(C)C — lower, 0.659% [at 42.5 µM]
- Cc1ncc(CO)c(CN)c1O — higher, 7.3% [at 42.5 µM]
- COC(=O)/C=C(/C)N — higher, 12% [at 42.5 µM]
- CCOC(=O)c1ccccc1O — higher, 1.45% [at 42.5 µM]
- CCN(CC)CC1CCCCN1CC(=O)N1c2ccccc2C(=O)Nc2cccnc21 (stereo not given) — higher, 5.63% [at 42.5 µM]
- CC(Oc1c(Cl)cccc1Cl)C1=NCCN1 (stereo not given) — lower, 0.392% [at 42.5 µM]
- CC(C)NCC(O)COc1ccc(CCOCC2CC2)cc1 (stereo not given) — lower, 0.755% [at 42.5 µM]
- Cc1cc(NS(=O)(=O)c2ccc(N)cc2)nc(C)n1 — higher, 5.83% [at 42.5 µM]

With `O=C(O)CN(CCN(CC(=O)O)CC(=O)O)CCN(CC(=O)O)CC(=O)O` the Potency was 5.8 µM (active).

Work on `O=c1oc2c(O)c(O)cc3c(=O)oc4c(O)c(O)cc1c4c23` yielded an activity, negative = inhibition of -0.396% [at 19 µM].
